From PubChem BioAssay
CtBP-E1A inh: blocks the CtBP interaction with E1A. AlphaScreen GST-E1A/His-CtBP binding, 1536-well; stronger effect = lower value. activity change, % (test concentration not listed). 0.49% of 340,000 active. AID 651724; in the data active = activity change below about -65%; inconclusive = mostly about -30% to -63%; also: % is scaled to controls: 0 for no effect and ±100 for the full control effect
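Protein mix (5X: 125 nM each GST-E1A, His-CtBP) was incubated with pinned compound 2 h at 37 deg C in dark, in 50 mM Tris pH 8.0 buffer with 300 mM NaCl. Glutathione donor and nickel acceptor beads followed; AlphaScreen signal read after 1 h.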
JMJD2A Tudor: JMJD2A Tudor domain (human) inhibition; O75164; AlphaScreen JMJD2A-Tudor / H3K4me3 peptide binding; Potency, µM (titrated, usually from 114 µM), without a hit: at the top dose activity change, negative = inhibition, hits mostly inhibitors; 4.4% of 390,000 active; also: potency is read from the fitted curve at half-maximal effect; % is scaled to controls: 0 for no effect and ±100 for the full control effect; nearly all actives have a fitted effect of over 50% in size
Target sequence (O75164 whole entry, looked up, the tested form may be a part): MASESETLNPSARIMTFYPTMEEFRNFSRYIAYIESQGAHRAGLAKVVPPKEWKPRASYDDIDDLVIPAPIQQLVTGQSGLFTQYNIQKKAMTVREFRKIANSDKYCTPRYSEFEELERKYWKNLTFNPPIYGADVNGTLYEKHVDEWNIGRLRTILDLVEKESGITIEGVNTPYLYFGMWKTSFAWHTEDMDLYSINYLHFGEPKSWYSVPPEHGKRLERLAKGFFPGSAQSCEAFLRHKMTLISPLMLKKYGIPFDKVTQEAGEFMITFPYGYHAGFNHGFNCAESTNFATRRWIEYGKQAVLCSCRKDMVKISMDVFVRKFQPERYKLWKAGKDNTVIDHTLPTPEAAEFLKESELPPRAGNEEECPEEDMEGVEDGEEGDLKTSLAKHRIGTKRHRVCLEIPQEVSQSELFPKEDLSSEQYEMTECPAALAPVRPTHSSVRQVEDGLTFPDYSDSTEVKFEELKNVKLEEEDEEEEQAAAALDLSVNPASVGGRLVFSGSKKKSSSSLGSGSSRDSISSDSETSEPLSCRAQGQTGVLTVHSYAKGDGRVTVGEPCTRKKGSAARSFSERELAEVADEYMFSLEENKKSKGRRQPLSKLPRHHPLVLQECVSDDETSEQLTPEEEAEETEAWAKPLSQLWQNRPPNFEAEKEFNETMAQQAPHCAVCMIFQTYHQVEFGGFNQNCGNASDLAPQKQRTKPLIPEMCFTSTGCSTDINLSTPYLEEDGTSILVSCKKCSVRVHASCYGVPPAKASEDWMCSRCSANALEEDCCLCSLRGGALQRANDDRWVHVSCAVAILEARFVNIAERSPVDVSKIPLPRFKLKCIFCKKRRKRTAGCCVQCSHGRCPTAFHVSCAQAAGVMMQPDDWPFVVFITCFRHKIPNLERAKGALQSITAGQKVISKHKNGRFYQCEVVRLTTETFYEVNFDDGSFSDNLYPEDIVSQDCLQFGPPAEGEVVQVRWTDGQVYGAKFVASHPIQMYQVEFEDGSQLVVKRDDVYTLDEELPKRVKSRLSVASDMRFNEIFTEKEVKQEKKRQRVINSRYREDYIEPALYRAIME
HP1b binding inh: blocks HP1-beta chromodomain binding to methylated histone tails; P83916; AlphaScreen HP1-beta / biotin-H3K9me3 peptide binding; Potency, µM (top dose mostly 114 µM), inactives show at the top dose activity change, negative = inhibition, hits mostly inhibitors; 0.56% of 390,000 active; also: potency is read from the fitted curve at half-maximal effect; nearly all actives have a fitted effect of over 70% in size
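AlphaScreen: HP1-beta (50 nM) preformed 30 min with biotin-H3(1-18)K9me3 peptide (50 nM) in PBS pH 7.4, 0.01% Tween-20. Compound added for 30 min at RT, then streptavidin donor/nickel chelate acceptor beads (10 ug/mL) for 30 min.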
Six1-Eya2 blk: blocks human Six1 binding to Eya2; AlphaScreen GST-Six1/His-Eya2 binding, biochemical; stronger effect = lower value; activity change, % (concentration not given with the values); Q15475+O00167; 0.56% of 360,000 active; AID 651725; in the data active = activity change below about -65%; inconclusive = mostly about -30% to -63%; also: % is scaled to controls: 0 for no effect and ±100 for the full control effect
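Six1/Eya2 binding was read as AlphaScreen signal after compounds were pinned into GST-Six1 plus His-tagged Eya2 (5X stock 250/500 nM) in pH 8.0 Tris/NaCl/TCEP buffer, beads added, then incubated 1 h, 37 C, dark.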
G9a block: inhibitors of human histone lysine methyltransferase G9a. Q96KQ7. G9a H3K9 monomethylation, AlphaScreen, 2 h. Potency, µM (highest dose often 102 µM), without a hit: top-dose activity, negative = inhibition, usual class: inhibitors. 8.8% of 350,000 active. AID 504332; also: potency is read from the fitted curve at half-maximal effect; % is scaled to controls: 0 for no effect and ±100 for the full control effect; nearly all actives have a fitted effect of over 75% in size
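G9a (20 nM) was preincubated 15 min with compound, then reacted 2 h at room temperature with 500 nM biotin-H3K9 peptide and 20 µM SAM. Monomethyl-H3K9 detected by AlphaScreen using anti-H3K9me1 antibody.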
BAZ2B inh: blocks human BAZ2B | 4.4% of 360,000 active | AlphaScreen BAZ2B-H3K14Ac peptide displacement | Potency, µM (titrated, usually from 114 µM), without a hit: top-dose activity change, negative = inhibition, hits mostly inhibitors | Q9UIF8 | AID 504333; also: potency is read from the fitted curve at half-maximal effect; % is scaled to controls: 0 for no effect and ±100 for the full control effect; nearly all actives have a fitted effect of over 60% in size
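In this displacement format the biotinylated H3(5-23) peptide acetylated at Lys14 serves as ligand at 50 nM, with BAZ2B at 50 nM in PBS pH 7.4 containing 0.01% Tween-20. Donor and acceptor beads are 10 ug/mL final.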
An asterisk follows results filed as active; ? = inconclusive; / = no result given; [ ] = another dose, or the depositor's remark. An excerpt weighted towards active compounds, which were near 10% of everything screened. Unless noted, calls follow the shape of the dose curve; as a rule, active = well fitted inhibition curve with a large enough effect; inconclusive = small, poorly fitted or top-dose-only effect; inactive = no such curve, though single readings can be large or run the other way.

SMILES	CtBP-E1A inh	JMJD2A Tudor	HP1b binding inh	Six1-Eya2 blk	G9a block	BAZ2B inh
COc1cc(-c2nnc(SCC(=O)N3CCOCC3)o2)cc(OC)c1OC	5.5	-27.7%	9.1%	1.7	39.8µM*	-5.3%
CCOc1ccccc1C(=O)NCC(c1cccs1)S(=O)(=O)c1ccc(F)c(C)c1 (stereo unspecified)	/	-26.2%	5.6%	/	19.6%[59 µM]	-1.2%
COC(=O)[C@]12CCCCC=C1N(CCC1=CCCCC1)C(=O)[C@H](CC(=O)NCC13CC4CC(CC(C4)C1)C3)C2	1.6	/	/	-4.3	/	/
CCCC[C@@H]1CNCCN1CCc1cccc(F)c1	4.4	-12.1%	34.0%	2.4	-32.0%[2.33 µM]	-35.8%
CCOc1ccc(OCCC(=O)OCC(=O)N2CCN(S(=O)(=O)c3ccc(C)cc3)CC2)cc1	4.7	-13.6%	33.1%	-3.6	56.2µM*	-21.2%
CC1CN(C(=S)NC(=O)c2cccc([N+](=O)[O-])c2)CC(C)O1 (stereo unspecified)	3.3	?	20.9%	-2.2	14.1µM*	-25.7%
CN(C)CCNS(=O)(=O)c1ccc(N2CCc3ccccc32)c([N+](=O)[O-])c1	?	?	?	?	50.1µM*	?
CCOC(=O)Cc1ccc(NC(=O)N2CCC(CN3CCC(C)CC3)CC2)cc1	/	-30.7%	3.4%	/	-16.6%[59 µM]	3.6%
O=C(NC1CCCCC1)N1CCCCCC1	-7.9	-2.8%	15.5%	-2.9	-7.1%	-5.3%
Cc1ccc(S(=O)(=O)N2CCN(C(=O)COC(=O)c3ccc(O)cc3)CC2)c(C)c1	-0.8	89.1µM*	0.6%	-1.4	21.7%[0.501 µM]	3.1%
COc1ccc(CCN2CC(C(=O)NC3CCOCC3)CCC2=O)cc1 (stereo unspecified)	5.7	18.8%	40.5%	-0.2	17.1%	-2.3%[57.1 µM]
CC(C)(C)c1ccc(NC(=O)C(=O)C2C(=O)Nc3ccccc32)cc1 (stereo unspecified)	/	-14.3%	35.4%	0.3	-6.9%	13.1%
CCOc1ccc(NC(=O)CC2C(=O)N(c3ccc(C)cc3)C(=O)N2CCC2=CCCCC2)cc1 (stereo unspecified)	/	-16.2%	43.0%	/	-20.2%[59 µM]	0.8%
O=C(NNc1ccccc1F)c1cccs1	/	-10.2%	57.8%	/	/	/
O=C(c1ccco1)[C@@H]1[C@@H]2C(=O)N(c3ccccc3)C(=O)[C@@H]2C2c3ccccc3C=CN21 (stereo partly specified)	10.8	50.1µM*	-34.7%	-0.8	16.1%[2.33 µM]	79.4µM*
Fc1ccc(C2c3[nH]c4ccccc4c3CCN2Cc2cccn2-c2ncccn2)cc1 (stereo unspecified)	-8.4	-22.3%	35.6%	-27.4	/	-0.2%
CCn1c(C)nc2cc(C(=O)N/N=C/c3ccccc3)ccc21	-23.0	-13.1%	-14.2%	-14.3	9.2%	-0.7%
[O-]/[N+](=C\c1ccc(OC(F)F)cc1)c1ccccc1	50.9	-2.2%	56.3%	28.7	50.1µM*	-7.1%
CC(=O)c1ccc(NC(=S)Nc2ccc(N3CCOCC3)cc2)cc1	-11.3	-5.8%	-17.0%	-4.7	44.7µM*	-26.8%
COc1cccc(CCC(=O)Nc2cc3c(cc2C(=O)O)OCCCO3)c1OC	-3.1	-14.3%	20.9%	4.1	7.94µM*	-19.7%
Cc1nc(-c2ccc(S(=O)(=O)N3CCN(c4cccc(C)c4C)CC3)cc2)co1	-8.3	?	-13.8%	-9.4	/	?
O=S(=O)(/N=C(/NC(=S)Nc1ccccc1)c1ccccc1)c1ccc(Cl)cc1	-4.9	-31.5%	?	-2.2	11.2µM*	-23.2%
Cc1[nH]ccc(=O)c1Oc1ncc(C(F)(F)F)cc1Cl	7.0	-15.3%	20.6%	0.8	56.2µM*	-10.1%
COc1cc(S(=O)(=O)N(Cc2cccc(OC)c2OC)CC2CCCO2)ccc1-n1cnnn1 (stereo unspecified)	-5.1	-21.5%	29.1%	-6.5	50.1µM*	-38.8%
CN1CCN(c2ccccc2NC(=O)c2ccc(-c3ccc(Cl)cc3Cl)o2)CC1	-6.7	?	3.7%	-5.2	44.7µM*	?
SMILES	CtBP-E1A inh	JMJD2A Tudor	HP1b binding inh	Six1-Eya2 blk	G9a block	BAZ2B inh
Cc1ccc(C(=O)Nc2ccc(C(=O)N/N=C/c3ccncc3)cc2)cc1	/	/	/	/	31.6µM*	?
O=C(Cc1ccccc1)Nc1ccc(SC(F)F)cc1	6.6	16.8%	73.3%	2.9	24.6%[59 µM]	16.6%
Cc1cccc(-n2c(C)cc(/C=C3\NC(=O)NC3=O)c2C)c1	-7.3	-27.4%	-3.0%	-3.6	44.7µM*	?
Cc1ccc(NCc2ccc(C)s2)cc1	/	/	/	/	/	27.8%
Cc1cc(NC(=O)CN2C(=O)NC(c3ccccc3)(c3ccc(C)c(C)c3)C2=O)no1 (stereo unspecified)	/	?	8.7%	-7.2	17.8µM*	-0.1%
O=c1[nH]c(=S)[nH]c2nc[nH]c12	/	?	3.0%[57 µM]	/	/	/
CC(=O)N1CCC2(CC1)CN(c1ccncc1)C2	/	/	/	/	-7.2%[12.7 µM]	/
O=C(O)c1ccc(N/N=C/c2ccc(-c3ccccc3)cc2)cc1	-5.0	-33.1%	-12.6%	-12.7	44.7µM*	/
CC(=O)Nc1ccc(S(=O)(=O)NCCC(=O)OCC(=O)NNC(=O)c2ccccc2)cc1	-0.3	-16.7%	32.3%	0.3	-24.1%	-8.1%
CC(=O)Nc1ccc(S(=O)(=O)NC2(C(F)(F)F)C(=O)Nc3c2c(=O)[nH]c(=O)n3-c2ccc(C)c(C)c2)cc1 (stereo unspecified)	/	-16.0%	0.8%	/	-0.1%[59 µM]	-13.3%
CC1CN(C(=O)COC(=O)Cc2ccc(Cl)cc2)CC(C)O1 (stereo unspecified)	9.0	2.7%	47.3%	5.0	-19.7%[12.7 µM]	31.6%
COc1ccc(CCNC2=C(Cl)C(=O)N(CCc3ccc(OC)c(OC)c3)C2=O)cc1OC	6.9	14.9%	28.5%	3.3	-1.9%[59 µM]	11.7%
CCOC(=O)CNC(=O)CSc1nnc(NC(=O)c2ccccc2Cl)s1	-16.4	1.1%	24.5%	0.1	-36.4%[59 µM]	-21.7%
COc1ccc(-c2cc(C(F)(F)F)c3c(=O)n(-c4ccccc4)[nH]c3n2)cc1	5.7	56.2µM*	-38.5%	-1.3	12.6µM*	?
Cc1ccccc1N=Cc1cccc(O)c1O	1.0	39.8µM*	?	?	7.94µM*	39.8µM*
O=C1OCCOC2CCCc3oc(C4=CCCCC4)c1c32 (stereo unspecified)	1.0	/	/	1.4	/	/
